“And” between values parts separate entries of the source, which are not always exact repeats. Equal entries are not always repeated.
Assays:
[1] = system: Human papillomavirus type 1a protein E7 (residues 44-93); experiment: HPV1a E7 fragment binders on microarrays, primary screen, biochemical, small-molecule microarray, residues 44-93, 635 nm fluorescence (AID 1108); settings: small-molecule microarray binding, fluorescence 635 nm; higher = more signal;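 further: E7 fragment applied at 1 µg/mL in TBST for 1 h at 4 C; score combines spot fluorescence with its signal to noise ratio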
[2] = modulators of HCV replicon luciferase signal, primary screen, HCV replication inhibitor project, Huh7 cells, luciferase reporter (AID 1109); settings: 48 h, higher = more signal;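 further: huh7 hepatoma cells harbouring a luciferase neomycin HCV replicon reporter; luciferase luminescence as measure of HCV replicon replication; test concentration not given here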
[3] = target: Left-right determination factor 2 (Homo sapiens) (UniProt O00292); experiment: LEFTY2 binders on small-molecule microarrays, primary screen, biochemical, small-molecule microarray, 635 nm fluorescence scan (AID 1110); settings: LEFTY2 binding, higher = more signal
[4] = target: Calmodulin-1 (Homo sapiens) (UniProt P0DP23); experiment: CALM1 binders on microarrays, EGTA buffer, profiling panel, biochemical, small-molecule microarray, Cy5-labelled CALM1 (AID 1111); settings: Cy5-CALM1 binding fluorescence, higher = more signal;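 further: labelled calmodulin applied in Tris saline Tween buffer holding calcium plus EGTA and DTT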
[5] = target: Calmodulin-1 (Homo sapiens) (UniProt P0DP23); experiment: calcium-bound CALM1 binders on microarrays, profiling panel, artefact control for SMM control-protein annotation, biochemical, small-molecule microarray, Cy5-labelled CALM1, plus calcium (AID 1112); settings: Cy5-CALM1 binding fluorescence, higher = more signal;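 further: score merges spot fluorescence with signal to noise from triplicate slides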
[6] = small-molecule microarray binders of probe aWnt5a, primary screen, biochemical, biotinylated probe, 635/667 nm fluorescence (AID 1113); settings: higher = more signal;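 further: score merges 667 nm fluorescence intensity with signal-to-noise per printed feature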
[7] = small-molecule microarray binders of probe aShh, primary screen, biochemical, biotinylated probe, 635/667 nm fluorescence (AID 1114); settings: higher = more signal;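 further: probe is biotin-labelled aShh protein from a stem cell growth factor screen; measures binding of labelled protein to compounds printed on the slide; score merges feature fluorescence at 667 nm with signal-to-noise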
[8] = small-molecule microarray binders of probe aNog, primary screen, biochemical, biotinylated probe, 635/667 nm fluorescence (AID 1115); settings: higher = more signal;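 further: probe is biotinylated aNog protein used at 0.15 µg/mL for 1 h at 4 C; z-score combines 667 nm fluorescence of each spot with its signal to noise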
[9] = target: Torsin-1A-interacting protein 1 (Homo sapiens) (UniProt Q5JTV8); experiment: LAP1 binders from COS7 cell lysate, primary screen, small-molecule microarray, 635/667 nm fluorescence (AID 1116); settings: COS7-hLAP1 lysate binding, 635 nm fluorescence, higher = more signal
[10] = target: Alpha-bungarotoxin (Bungarus multicinctus) (UniProt P60615); experiment: alpha-bungarotoxin binders on microarray, profiling panel, artefact control for SMM control protein annotation, biochemical, small-molecule microarray, Alexa647 label, 635/667 nm fluorescence (AID 1117); settings: alpha-BTX-A647 binding fluorescence, higher = more signal
Sequence of Alpha-bungarotoxin (Bungarus multicinctus) (P60615 whole entry, looked up): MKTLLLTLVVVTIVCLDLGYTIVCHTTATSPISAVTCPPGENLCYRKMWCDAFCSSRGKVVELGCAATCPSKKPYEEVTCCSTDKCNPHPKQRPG

Sequence of Torsin-1A-interacting protein 1 (Homo sapiens) (Q5JTV8 whole entry, looked up): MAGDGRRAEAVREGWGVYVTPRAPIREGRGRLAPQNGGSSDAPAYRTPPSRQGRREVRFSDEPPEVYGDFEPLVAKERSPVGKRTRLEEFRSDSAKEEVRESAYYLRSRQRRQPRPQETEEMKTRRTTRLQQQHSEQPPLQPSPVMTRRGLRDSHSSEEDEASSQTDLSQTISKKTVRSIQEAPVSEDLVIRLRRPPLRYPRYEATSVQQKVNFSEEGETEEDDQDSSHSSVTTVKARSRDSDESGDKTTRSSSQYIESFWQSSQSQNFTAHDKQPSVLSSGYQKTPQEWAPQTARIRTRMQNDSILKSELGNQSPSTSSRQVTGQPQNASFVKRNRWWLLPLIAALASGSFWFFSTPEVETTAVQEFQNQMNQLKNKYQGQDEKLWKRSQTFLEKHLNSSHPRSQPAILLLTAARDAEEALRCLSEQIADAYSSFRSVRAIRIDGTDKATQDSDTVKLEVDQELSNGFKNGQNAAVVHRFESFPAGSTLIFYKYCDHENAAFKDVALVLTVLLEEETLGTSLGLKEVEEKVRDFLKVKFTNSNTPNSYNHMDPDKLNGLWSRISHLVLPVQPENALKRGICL
Sequence of Left-right determination factor 2 (Homo sapiens) (O00292 whole entry, looked up): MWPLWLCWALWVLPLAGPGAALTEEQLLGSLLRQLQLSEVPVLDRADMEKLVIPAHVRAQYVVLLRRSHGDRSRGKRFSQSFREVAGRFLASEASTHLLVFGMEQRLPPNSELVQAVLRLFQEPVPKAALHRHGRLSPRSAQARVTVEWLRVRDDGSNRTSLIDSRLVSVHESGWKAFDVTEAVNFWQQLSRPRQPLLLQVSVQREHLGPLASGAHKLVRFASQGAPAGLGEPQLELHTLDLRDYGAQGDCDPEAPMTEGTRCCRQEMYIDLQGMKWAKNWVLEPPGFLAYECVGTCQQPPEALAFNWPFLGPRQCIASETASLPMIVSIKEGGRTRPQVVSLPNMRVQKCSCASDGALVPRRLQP

Row | Structure (SMILES) | composite z-score [1] | z-score [2] | composite z-score [3] | composite z-score [4] | composite z-score [5] | composite z-score [6] | composite z-score [7] | composite z-score [8] | composite z-score [9] | composite z-score [10]
1 | CC(C)[Si]1(C(C)C)OCc2cc(C3CC3)nc(CCc3ccccc3)c21 | -0.789 and 0.192 | -0.745 and -0.958 | 0.045 and 0.273 | 0.154 and -0.425 | -0.253 and -0.002 | -0.15 and -0.0512 | -0.181 and -0.221 | 0.0732 and -0.0554 | -0.527 and 0.362 | 0.0536 and -0.448
2 | C=CCN(C(=O)C(c1cccs1)N(C(=O)/C=C\C(=O)O)c1ccc(CCO)cc1)c1ccc(OC)cc1 (stereo not given) | -1.01 and -1.64 | -0.465 and -0.171 | -3 and -5.82 | -0.453 and -1.54 | 0.742 and -0.222 | -0.203 and -0.27 | -0.0709 and -0.138 | -0.541 and -0.126 | -1.16 and -1.72 | -0.664 and -2.33
3 | CCOC(=O)[C@H](Cc1ccccc1)NC(=O)CCC1CC(OC(=O)NCc2cccc3ccccc23)CC2(CCCC(COC(=O)NCCCN3CCCC3=O)O2)O1 (stereo not given in full) | 1.28 | -0.963 | 0.752 | 0.394 | -0.267 | -0.2 | -0.279 | -0.17 | 0.403 | 0.552
4 | CC(CO)N1C(=O)[C@@H]2C3C(=O)OCCC=C[C@H]3OC23C=CCN(CCN2CCOCC2)C(=O)[C@@H]13 (stereo not given in full) | -1.05 and 0.497 | -0.38 and -0.851 | -0.346 and 0.398 | -0.0612 and -0.561 | -0.75 and -1.03 | -0.0981 and -0.13 | 0.0278 and 0.214 | 0.199 and -0.0161 | -0.71 and 1.48 | -0.106 and -0.0808
5 | O=C1NC(=O)C2C1C=CC(C(O)c1ccc([N+](=O)[O-])cc1)N2Nc1ccc(Cl)cc1Cl (stereo not given) | 0.481 and -0.621 | 0.175 and -1.19 | -0.176 and -0.0882 | 1.01 and 1.48 | 0.436 and 0.0078 | -0.0566 and 0.0775 | 0.0326 and -0.241 | 1.94 and 2.12 | 1.9 and 1.62 | 1.18 and 1.56
6 | C=CC[C@@H](O)c1ccc(O)c2ccccc12 | 0.837 and 1.21 | -1.89 and -2.65 | 0.723 and 0.901 | -1.52 and -0.403 | -1.59 and -1.41 | -0.101 and -0.0704 | 0.296 and -0.0553 | -0.369 and -0.55 | 0.848 and 0.0091 | 2.05 and 1.17
7 | CO[C@@H]1C=CCC(=O)N2CCC[C@H]2C(=O)OC[C@H](C)C(=O)OC[C@H]1C | 0.172 | 0.182 | 0.96 | -0.594 | -1.16 | -0.202 | -0.352 | -0.216 | 0.568 | -0.0037
8 | C[N+](C)(C)CCCCNC(=O)[C@@H]1C[C@@H]2C(=O)N[C@@H](CCCC[N+](C)(C)C)C(=O)N2[C@@H]1c1cccc(OCCO)c1 | 0.845 and 0.331 | -0.552 and -0.848 | 1.59 and 1.49 | -1.47 and -1.67 | -2.01 and -0.543 | -0.0758 and 0.048 | 0.23 and -0.0232 | -0.12 and 0.0139 | 2.23 and 1.62 | -0.257 and 1.62
9 | C=CCN(C(=O)C(c1cccs1)N(CCOCCO)C(=O)/C=C\C(=O)O)c1ccc(OC)cc1 (stereo not given) | -2.11 and -1.15 | 1.49 and 0.42 | 0.0612 and -1.47 | -0.328 and -1.13 | -0.0309 and 0.36 | -0.214 and -0.232 | -0.291 and -0.138 | -0.636 and 0.146 | -0.618 and -0.178 | -0.744 and -2.86
10 | CCCCCN1CC=CC23O[C@@H]4C=CCCOC(=O)C4[C@H]2C(=O)N(C(C)CO)[C@@H]3C1=O (stereo not given in full) | 0.439 and 1.12 | -1.79 and 1.05 | -0.151 and -0.907 | -0.858 and 0.167 | -0.707 and -0.806 | -0.357 and -0.28 | -0.223 and -0.0035 | -0.789 and -0.301 | -0.759 and 2.57 | -0.342 and 0.335
11 | CCOC(=O)C[C@H]1[C@H](OC(=O)c2ccccc2-c2ccccc2)[C@@H](NC(=O)Cc2ccc(OC)cc2)c2cc(OCCCO)ccc2N1C(=O)c1ccc2ccccc2n1 | 0.005 and 0.188 | -1.38 and -0.367 | 0.417 and 0.0866 | 0.174 and 1.45 | 0.141 and 0.318 | 0.0031 and 0.0512 | -0.0681 and -0.0146 | 0.0926 and -0.111 | 0.032 and 0.747 | 0.572 and 0.924
12 | C[N+](C)(C)CCCCNC(=O)[C@H]1C[C@H]2C(=O)N[C@@H](CCCC[N+](C)(C)C)C(=O)N2[C@H]1c1cccc(OCCO)c1 | -0.779 and 0.569 | -1.34 and -0.59 | 1.36 and 1.28 | -1.49 and -0.367 | -0.691 and -0.325 | -0.127 and -0.0512 | 0.0948 and 0.395 | -0.249 and -0.234 | 1.89 and 2.53 | -0.559 and 0.47
13 | COC(=O)[C@@]1(Cc2ccccc2)[C@H]2c3cc(C(=O)N(C)C)n(Cc4ccc(C)c(F)c4F)c3C[C@H]2CN1C(=O)c1ccccc1 | 1.41 and 1.38 | -3.76 and -2.08 | -0.301 and 0.288 | 1.46 and 2.22 | 0.818 and 1.11 | 0.208 and 0.822 | 1.91 and -0.279 | 0.782 and 0.365 | 2.24 and 0.536 | 0.226 and 1.1
14 | C=C(C)C(=O)OC[C@@H]1CN2[C@@H](CC[C@@H](C)[C@@H]2c2ccc(Br)cc2)C(=O)O1 | 0.854 | 0.867 | 0.891 | -0.265 | -0.157 | -0.109 | 0.0684 | -0.259 | 0.183 | 0.548
15 | CO[C@H]1COC(=O)CC=C[C@@H](C)COC(=O)[C@@H](OCc2ccccc2)C=C[C@@H]1C | -0.418 | -0.0629 | 1.32 | -0.779 | -2.05 | -0.34 | 0.149 | -0.378 | 0.417 | 0.205
16 | COC(=O)C1=C(C)N(Cc2ccccc2)[C@]23O[C@](C(=O)OC)(C(=O)N2[C@@H]1c1ccccc1)[C@@H](c1ccccc1)[C@@H]3C(=O)c1ccccc1 | 0.189 and -0.932 | 0.989 and 0.471 | 0.494 and 0.9 | 1.43 and -1.06 | 0.589 and -0.256 | -0.0417 and -0.137 | -0.276 and -0.16 | -0.0315 and -0.226 | 0.296 and -0.228 | 0.932 and -0.0514
17 | C=C[C@H](OC)[C@@H](O)c1ccc(O)c(F)c1 | -1.18 and -1.38 | 0.156 and -0.114 | -2.27 and -2.63 | -1.27 and -0.866 | -0.625 and -0.713 | -0.244 and -0.356 | -0.262 and -0.282 | -0.173 and -0.8 | -0.753 and -1.81 | -1.36 and -0.191

— PubChem BioAssay
